In ChEMBL document CHEMBL3988442, “University of Dundee, Small-Polar-MMV Screening Library” (2021):
For some assays here: Results with a measured potency or affinity are listed apart.

Tests used:
Set-up in all cases: scale not given: direction of the effect not stated beside the values
[1] = molecular target: Protein translocase subunit SecA (Escherichia coli (strain K12)) (UniProt P10408); experiment: Assay to Identify E. coli SecA ATPase Inhibitors; assay type: functional; conditions: 30 µM
[2] = molecular target: T1, Ubiquitin-activating enzyme e1, putative (Leishmania donovani (strain BPK282A1)) (UniProt E9BSI1); experiment: Leishmania donovani Ubiquitin Activating Enzyme (LdE1); assay type: functional; conditions: 30 µM
T1 sequence (whole entry): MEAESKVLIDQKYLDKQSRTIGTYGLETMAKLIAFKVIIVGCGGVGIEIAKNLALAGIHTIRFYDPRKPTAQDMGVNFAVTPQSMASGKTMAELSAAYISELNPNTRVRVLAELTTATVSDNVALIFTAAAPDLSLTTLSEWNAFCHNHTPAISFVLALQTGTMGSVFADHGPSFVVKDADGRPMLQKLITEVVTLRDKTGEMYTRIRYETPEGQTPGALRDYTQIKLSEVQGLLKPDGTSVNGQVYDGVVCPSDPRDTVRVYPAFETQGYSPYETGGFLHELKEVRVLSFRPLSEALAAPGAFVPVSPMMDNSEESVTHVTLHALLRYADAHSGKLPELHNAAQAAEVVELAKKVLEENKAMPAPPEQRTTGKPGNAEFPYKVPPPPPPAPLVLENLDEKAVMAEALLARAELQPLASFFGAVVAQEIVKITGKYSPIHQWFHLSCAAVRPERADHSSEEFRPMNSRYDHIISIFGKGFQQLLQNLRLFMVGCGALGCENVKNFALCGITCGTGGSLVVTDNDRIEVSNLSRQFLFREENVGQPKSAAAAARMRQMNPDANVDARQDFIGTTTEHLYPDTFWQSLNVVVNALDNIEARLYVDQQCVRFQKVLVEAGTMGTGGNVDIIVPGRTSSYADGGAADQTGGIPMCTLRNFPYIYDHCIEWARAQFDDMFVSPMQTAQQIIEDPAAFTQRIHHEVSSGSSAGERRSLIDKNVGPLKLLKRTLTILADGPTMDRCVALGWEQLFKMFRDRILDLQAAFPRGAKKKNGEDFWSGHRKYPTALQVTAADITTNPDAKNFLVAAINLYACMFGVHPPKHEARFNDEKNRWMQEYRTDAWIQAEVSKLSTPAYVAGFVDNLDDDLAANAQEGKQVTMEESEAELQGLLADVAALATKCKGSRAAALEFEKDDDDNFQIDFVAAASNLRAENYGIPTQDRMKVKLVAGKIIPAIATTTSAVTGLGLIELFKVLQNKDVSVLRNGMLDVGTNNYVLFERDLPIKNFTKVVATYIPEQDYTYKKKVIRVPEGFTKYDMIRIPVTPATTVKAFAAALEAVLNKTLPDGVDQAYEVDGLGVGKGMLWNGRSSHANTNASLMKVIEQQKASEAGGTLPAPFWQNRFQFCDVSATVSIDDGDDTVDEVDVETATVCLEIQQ

[3] = molecular target: AMP-activated protein kinase, AMPK (Homo sapiens) (UniProt P54646+O43741+P54619+Q9UGJ0+Q9Y478+Q13131+Q9UGI9); experiment: AMP-dependent Kinase enzyme assay. An in vitro enzyme assay that detects ADP turnover that is directly proportional to AMPK activity. This uses naive AMPK that is activated during the assay with MK-8722; assay type: functional; conditions: 30 µM
[4] = molecular target: Sialic acid-binding Ig-like lectin 9 (Homo sapiens) (UniProt Q9Y336); experiment: Hs-Siglec9 ALPHAscreen SOP 20170721; conditions: 10 µM
Chain of Sialic acid-binding Ig-like lectin 9 (Homo sapiens) (Q9Y336 whole entry): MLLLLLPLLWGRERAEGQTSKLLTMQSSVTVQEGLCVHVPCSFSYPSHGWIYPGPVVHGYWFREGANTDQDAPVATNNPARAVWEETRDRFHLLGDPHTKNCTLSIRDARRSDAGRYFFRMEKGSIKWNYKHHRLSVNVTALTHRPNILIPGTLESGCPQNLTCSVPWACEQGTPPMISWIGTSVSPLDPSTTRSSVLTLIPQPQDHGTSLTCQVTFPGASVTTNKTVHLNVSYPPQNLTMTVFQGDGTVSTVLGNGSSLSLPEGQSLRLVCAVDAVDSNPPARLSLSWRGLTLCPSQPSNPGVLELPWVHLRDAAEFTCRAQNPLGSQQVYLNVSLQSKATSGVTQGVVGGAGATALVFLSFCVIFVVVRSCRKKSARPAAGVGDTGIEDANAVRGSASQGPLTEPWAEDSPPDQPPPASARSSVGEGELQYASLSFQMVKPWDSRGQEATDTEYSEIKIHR

Trypanosoma cruzi = experiment: Trypanosoma cruzi phosphomannomutase and mannose-1-phosphate guanylyltransferase assay; assay type: functional; conditions: 10 µM
[5] = molecular target: T2, Arginase-2, mitochondrial (Homo sapiens) (UniProt P78540); experiment: in vitro enzyme assay to detect the production of urea directly proportional to the activity of Arginase II; assay type: functional; conditions: 33.3 µM; note: in the data most compounds retested in dose-response had high values
T2 sequence (whole entry): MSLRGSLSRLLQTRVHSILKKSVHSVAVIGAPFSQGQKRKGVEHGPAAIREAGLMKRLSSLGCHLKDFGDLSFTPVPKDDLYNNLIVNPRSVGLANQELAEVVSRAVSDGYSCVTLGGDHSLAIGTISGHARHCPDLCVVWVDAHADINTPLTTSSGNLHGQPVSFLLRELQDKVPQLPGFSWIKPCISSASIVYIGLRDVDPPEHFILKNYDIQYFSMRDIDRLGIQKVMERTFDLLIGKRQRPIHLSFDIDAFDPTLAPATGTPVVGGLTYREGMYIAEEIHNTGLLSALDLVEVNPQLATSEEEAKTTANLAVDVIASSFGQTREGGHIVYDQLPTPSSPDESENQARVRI

[6] = molecular target: T3, Proteasome subunit beta (Trypanosoma cruzi) (UniProt O96673); experiment: Trypanosoma cruzi proteasome chymotrypsin-like activity (TcProtChymo) assay.; note: in the data most compounds retested in dose-response had high values; assay type: functional; conditions: 9.37 µM
T3 sequence (whole entry): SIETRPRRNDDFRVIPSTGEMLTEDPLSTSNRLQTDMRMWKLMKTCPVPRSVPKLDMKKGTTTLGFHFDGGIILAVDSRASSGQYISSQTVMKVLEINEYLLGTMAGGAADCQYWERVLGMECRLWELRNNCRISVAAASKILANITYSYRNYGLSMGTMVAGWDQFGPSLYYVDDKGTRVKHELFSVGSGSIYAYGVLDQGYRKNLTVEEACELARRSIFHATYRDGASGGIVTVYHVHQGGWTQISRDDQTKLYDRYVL

Homo sapiens = species on record: Homo sapiens; experiment: To identify inhibition of the IFN signalling (Jak-Stat) pathway via expression of an eGFP reporter gene under the control of an IFN-stimulated response element (ISRE) containing MxA promoter.; assay type: functional; conditions: 30 µM
[7] = molecular target: T4, Tyrosyl-tRNA synthetase, putative (Trypanosoma cruzi (strain CL Brener)) (UniProt Q4DSP6); experiment: Trypanosoma cruzi tyrosyl tRNA synthetase (TcYRS) _High Tyrosine SOP; assay type: functional; conditions: 30 µM; note: in the data most compounds retested in dose-response had high values
T4 sequence (whole entry): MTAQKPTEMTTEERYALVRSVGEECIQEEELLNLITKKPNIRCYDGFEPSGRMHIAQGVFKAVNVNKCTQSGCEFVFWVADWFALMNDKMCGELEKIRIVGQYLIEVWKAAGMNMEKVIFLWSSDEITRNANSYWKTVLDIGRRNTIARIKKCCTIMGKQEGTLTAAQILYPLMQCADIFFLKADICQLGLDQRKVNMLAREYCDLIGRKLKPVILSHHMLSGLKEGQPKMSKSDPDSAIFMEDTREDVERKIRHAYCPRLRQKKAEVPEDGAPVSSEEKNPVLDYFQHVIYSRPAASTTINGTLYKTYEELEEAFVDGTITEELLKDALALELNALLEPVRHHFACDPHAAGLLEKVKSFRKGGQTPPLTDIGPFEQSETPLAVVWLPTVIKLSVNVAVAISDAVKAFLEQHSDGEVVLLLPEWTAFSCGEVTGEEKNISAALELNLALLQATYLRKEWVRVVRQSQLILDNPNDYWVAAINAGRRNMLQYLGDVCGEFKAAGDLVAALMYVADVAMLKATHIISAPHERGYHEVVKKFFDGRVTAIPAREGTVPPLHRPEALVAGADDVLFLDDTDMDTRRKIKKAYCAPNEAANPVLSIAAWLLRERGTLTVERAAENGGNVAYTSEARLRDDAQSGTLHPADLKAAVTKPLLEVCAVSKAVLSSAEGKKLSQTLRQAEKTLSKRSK

[8] = molecular target: T4, Tyrosyl-tRNA synthetase, putative (Trypanosoma cruzi (strain CL Brener)); experiment: Trypanosoma cruzi tyrosyl tRNA synthetase (TcYRS) SOP; assay type: functional; conditions: 30 µM
[9] = molecular target: Chromo domain-containing protein 1 (Saccharomyces cerevisiae (strain ATCC 204508 / S288c) (Baker's yeast)) (UniProt P32657); experiment: ScCHD-1 Enzyme Inhibition Assay; assay type: functional; conditions: 30 µM; note: in the data most compounds retested in dose-response had high values
Chain of Chromo domain-containing protein 1 (Saccharomyces cerevisiae (strain ATCC 204508 / S288c) (Baker's yeast)) (P32657 whole entry, the tested form may be a part): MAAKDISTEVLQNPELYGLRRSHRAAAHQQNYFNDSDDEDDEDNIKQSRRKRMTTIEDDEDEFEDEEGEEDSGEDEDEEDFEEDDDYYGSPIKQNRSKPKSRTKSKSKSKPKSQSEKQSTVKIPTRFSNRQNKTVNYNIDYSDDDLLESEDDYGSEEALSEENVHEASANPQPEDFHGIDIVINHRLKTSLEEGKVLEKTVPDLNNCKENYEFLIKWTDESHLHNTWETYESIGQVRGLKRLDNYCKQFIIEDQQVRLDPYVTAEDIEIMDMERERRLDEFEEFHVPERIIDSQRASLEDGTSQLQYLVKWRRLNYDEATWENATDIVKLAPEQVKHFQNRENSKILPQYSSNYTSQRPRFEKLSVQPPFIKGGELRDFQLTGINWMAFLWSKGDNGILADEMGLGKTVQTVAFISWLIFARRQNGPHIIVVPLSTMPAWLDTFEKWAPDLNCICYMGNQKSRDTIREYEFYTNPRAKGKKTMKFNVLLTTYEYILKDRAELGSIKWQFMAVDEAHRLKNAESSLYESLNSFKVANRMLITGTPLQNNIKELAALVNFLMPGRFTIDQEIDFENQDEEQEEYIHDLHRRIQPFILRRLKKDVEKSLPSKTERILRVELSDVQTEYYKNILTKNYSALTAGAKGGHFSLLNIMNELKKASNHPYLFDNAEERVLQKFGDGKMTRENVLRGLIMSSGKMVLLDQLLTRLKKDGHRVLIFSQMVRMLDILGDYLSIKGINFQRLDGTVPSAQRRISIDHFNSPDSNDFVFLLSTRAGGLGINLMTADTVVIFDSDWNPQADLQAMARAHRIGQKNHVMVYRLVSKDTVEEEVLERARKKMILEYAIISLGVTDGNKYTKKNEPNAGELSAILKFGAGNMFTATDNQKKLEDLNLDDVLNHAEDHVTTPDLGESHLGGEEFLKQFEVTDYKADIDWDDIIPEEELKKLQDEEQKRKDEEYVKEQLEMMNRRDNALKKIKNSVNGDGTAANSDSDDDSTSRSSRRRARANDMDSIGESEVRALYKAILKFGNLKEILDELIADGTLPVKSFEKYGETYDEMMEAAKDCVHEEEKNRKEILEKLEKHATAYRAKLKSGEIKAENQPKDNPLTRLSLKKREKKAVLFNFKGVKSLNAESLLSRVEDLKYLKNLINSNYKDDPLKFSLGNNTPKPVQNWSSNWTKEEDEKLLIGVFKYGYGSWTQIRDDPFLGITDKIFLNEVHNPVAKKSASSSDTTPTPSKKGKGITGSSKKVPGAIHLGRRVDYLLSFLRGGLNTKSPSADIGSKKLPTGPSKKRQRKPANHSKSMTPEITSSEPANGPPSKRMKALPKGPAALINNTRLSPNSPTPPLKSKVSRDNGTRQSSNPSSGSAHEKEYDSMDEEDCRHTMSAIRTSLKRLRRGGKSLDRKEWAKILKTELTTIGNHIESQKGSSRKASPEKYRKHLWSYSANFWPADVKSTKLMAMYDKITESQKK

Chain of Protein translocase subunit SecA (Escherichia coli (strain K12)) (P10408 whole entry): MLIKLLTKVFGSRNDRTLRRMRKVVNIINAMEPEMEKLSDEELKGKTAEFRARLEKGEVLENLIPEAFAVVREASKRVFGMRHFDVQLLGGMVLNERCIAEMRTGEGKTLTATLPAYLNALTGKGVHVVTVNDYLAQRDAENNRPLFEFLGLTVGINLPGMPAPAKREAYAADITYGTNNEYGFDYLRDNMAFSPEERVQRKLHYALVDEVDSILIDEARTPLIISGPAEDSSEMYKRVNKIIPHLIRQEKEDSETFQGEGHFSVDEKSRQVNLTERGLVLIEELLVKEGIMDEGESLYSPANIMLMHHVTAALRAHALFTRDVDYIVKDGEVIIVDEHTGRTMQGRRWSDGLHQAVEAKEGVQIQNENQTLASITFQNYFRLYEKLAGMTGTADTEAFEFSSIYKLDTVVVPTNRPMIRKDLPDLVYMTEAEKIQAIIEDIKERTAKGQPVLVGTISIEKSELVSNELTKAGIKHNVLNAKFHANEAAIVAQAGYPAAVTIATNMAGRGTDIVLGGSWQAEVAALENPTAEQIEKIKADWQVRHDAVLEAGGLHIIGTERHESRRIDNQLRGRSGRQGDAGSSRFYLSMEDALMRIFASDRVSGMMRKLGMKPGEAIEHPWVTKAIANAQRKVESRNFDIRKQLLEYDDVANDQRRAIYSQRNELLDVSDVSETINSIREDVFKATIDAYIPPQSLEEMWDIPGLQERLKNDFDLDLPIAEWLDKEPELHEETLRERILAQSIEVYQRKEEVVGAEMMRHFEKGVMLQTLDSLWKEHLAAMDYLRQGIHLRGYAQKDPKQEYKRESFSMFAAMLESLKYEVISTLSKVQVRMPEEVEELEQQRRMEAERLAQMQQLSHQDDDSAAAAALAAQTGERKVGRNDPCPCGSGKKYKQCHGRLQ

| Compound | Percent Effect [1] | Percent Effect [2] | Percent Effect [3] | Percent Effect [4] | Percent Effect (Trypanosoma cruzi) | Percent Effect [5] | Percent Effect [6] | Percent Effect (Homo sapiens) | Percent Effect [7] | Percent Effect [8] | Percent Effect [9] |
| --- | --- | --- | --- | --- | --- | --- | --- | --- | --- | --- | --- |
| Cc1cc(-c2cnn(CCNC(=O)C3CCCO3)c2C2CC2)on1 (stereo not given) | -5.64% | 4.05% | 12% | 8.12% | 5.34% | 0.232% | 3.59% | 0.87% | 2.15% | 11.7% | 0.889% |
| O=C1COC2(COCCN(Cc3cccnc3)C2)CN1c1ccoc1 (stereo not given) | -0.625% | 5.2% | 2.84% | 0.684% | -10.6% | 7.1% | 4.87% | 8.52% | 0% | 1.28% | -1.12% |
| CC1CN(C(=O)c2ccn(-c3cccc(Cl)c3)n2)CCO1 (stereo not given) | -7.39% | 20.8% | 0.341% | 6.09% | 7.87% | -2.13% | 17.4% | 16.3% | 8.74% | 24.4% | -10.1% |
| Cn1ccnc1CN1CCCN(C(=O)c2ccc3c(c2)COC3)CC1 | -5.22% | 18.4% | 0.632% | -6.65% | -6.44% | 3.24% | 7.7% | -1.32% | 4.43% | 11.1% | -7.65% |
| Cc1ccc(CN(Cc2c[nH]cn2)C2CC(C)(C)NC(C)(C)C2)o1 | -2.16% | 4.05% | 13.8% | 0.615% | -9.49% | -1.62% | 10.4% | 12.1% | 4.3% | 3.9% | -10.2% |
| COC(CNC(=O)N1CCC(n2cncn2)CC1)c1ccccc1 (stereo not given) | -0.684% | -3.8% | 13.4% | 3.12% | -1.13% | 1.94% | 0.686% | 0.165% | 2.08% | 2.53% | -14.3% |
| COc1c(CNCc2cccc(Cn3ccnc3)c2)c(C)nn1C | -5.63% | 21.6% | -15% | 13.9% | 5.38% | -11.2% | 10.3% | 37.8% | 4.43% | 18.5% | -10% |
| Cc1cc(CN2CCN(C(=O)c3sccc3C3CC3)CC2)on1 | -1.18% | 10.4% | 2.54% | -6.72% | -7.35% | 1.05% | 9.62% | 18.1% | 4.76% | 18.8% | -15.4% |
| O=C(c1ccccc1-n1cccn1)N1CCCN(c2cccnn2)CC1 | -2.4% | -15.6% | 5.31% | 10.5% | -0.294% | 1.05% | 9.46% | -6.03% | 0.952% | 9.41% | -13.5% |
| COCCN1CCC2(CC1)CC(COC)N(c1ncccn1)C2 (stereo not given) | -4.36% | 7.79% | 1.21% | 1.5% | 1.48% | -19.3% | 7.99% | -6.06% | 3.23% | 3.7% | 1.23% |
